From PubChem BioAssay
The source made the active and inactive calls.

Assays:
Albumin (Bos taurus) = Albumin (Bos taurus) (UniProt P02769); experiment: compounds binding labelled BSA control protein – biochemical, small-molecule microarray, Alexa647 label, 635/667 nm fluorescence, artefact control for SMM control protein annotation, profiling panel (AID 1118); conditions: BSA-A647 binding, fluorescence 635 nm, higher = more signal;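 also: score merges 667 nm emission intensity and signal-to-noise per printed compound spot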
Sequence of Albumin (Bos taurus) (P02769 whole entry, looked up): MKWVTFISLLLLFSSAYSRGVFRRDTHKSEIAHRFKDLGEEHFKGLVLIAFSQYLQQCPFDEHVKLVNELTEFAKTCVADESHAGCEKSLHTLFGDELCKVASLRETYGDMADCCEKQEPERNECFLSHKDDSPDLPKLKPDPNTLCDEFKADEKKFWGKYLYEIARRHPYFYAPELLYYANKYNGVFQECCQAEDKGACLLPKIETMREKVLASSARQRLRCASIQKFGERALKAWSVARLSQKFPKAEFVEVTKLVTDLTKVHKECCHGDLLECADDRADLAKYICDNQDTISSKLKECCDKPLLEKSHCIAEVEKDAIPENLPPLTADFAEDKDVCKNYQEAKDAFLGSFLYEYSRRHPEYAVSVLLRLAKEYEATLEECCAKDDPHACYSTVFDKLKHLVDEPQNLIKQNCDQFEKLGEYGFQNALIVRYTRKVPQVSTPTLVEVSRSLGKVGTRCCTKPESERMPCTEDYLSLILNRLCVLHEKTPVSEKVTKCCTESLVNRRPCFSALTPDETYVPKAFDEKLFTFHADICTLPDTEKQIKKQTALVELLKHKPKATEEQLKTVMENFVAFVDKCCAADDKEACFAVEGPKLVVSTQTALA

[1] = probe aXIP binding to arrayed compounds – biochemical, NeuroSMM set, 635/667 nm fluorescence, primary screen (AID 1119); conditions: small-molecule microarray, higher = more signal, called active from +8 up or from −8 down;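 also: probe is the protein aXip251-270 applied at 1 µg/mL to compound-printed slides; binding of probe to printed compounds measured as 667 nm fluorescence plus signal to noise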
[2] = probe aNOTCH3 binding on compound microarray – biochemical, small-molecule microarray, 635/667 nm fluorescence, primary screen (AID 1120); conditions: higher = more signal;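 also: probe is a biotin-tagged antibody raised against NOTCH3 rather than NOTCH3 protein; score merges spot fluorescence near 667 nm with spot signal to noise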
[3] = probe aNOTCH2 binding on compound microarray – biochemical, small-molecule microarray, 635/667 nm fluorescence, primary screen (AID 1121); conditions: higher = more signal;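 also: score merges feature fluorescence read at 667 nm with its signal to noise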
[4] = molecular target: Carbonic anhydrase 2 (Homo sapiens) (UniProt P00918); experiment: compounds binding carbonic anhydrase 2 – biochemical, small-molecule microarray, Alexa647-labelled CAII, profiling panel (AID 1122); conditions: CAII-A647 binding fluorescence, higher = more signal
[5] = COS7 lysate on small-molecule microarray, probe aHis, 635 nm (AID 1123); conditions: COS7 cell lysate, fluorescence, higher = more signal;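 also: z-score combines 667nm fluorescence intensity with signal-to-noise per printed compound spot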
[6] = probe aLAP1 signal on lysate-treated microarray – cell lysate, small-molecule microarray, COS7 lysate, primary screen (AID 1124); conditions: probe aLAP1, fluorescence, higher = more signal;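 also: lysate comes from COS7 cells expressing LAP1 and is applied at 0.3 µg/mL; score merges spot fluorescence near 667 nm with signal-to-noise over triplicate slides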
Sam68 (KHDRBS1) = experiment: compounds binding KHDRBS1 protein – biochemical, small-molecule microarray, 635 nm fluorescence, primary screen (AID 1125); conditions: higher = more signal;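 also: score merges 667 nm channel intensity with signal to noise over triplicate slides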
[7] = tested on: Chordin-like protein 2 (CHRDL2); experiment: compounds binding chordin-like 2 – biochemical, small-molecule microarray, 635 nm fluorescence, primary screen (AID 1126); conditions: fluorescence 635 nm, higher = more signal;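 also: printed compound slides probed with Chrdl2 protein at 4 µg/mL for 1 h at 4 C; score merges 667 nm emission intensity with signal to noise over three replicate slides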
[8] = molecular target: Concanavalin-A (Canavalia ensiformis) (UniProt P02866); experiment: compounds binding concanavalin A lectin – biochemical, small-molecule microarray, Alexa647 label, 635 nm, artefact control for SMM control protein annotation, primary screen (AID 1127); conditions: ConA-A647 binding fluorescence, higher = more signal;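 also: z combines 667 nm emission intensity with signal-to-noise across three replicate slides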
Sequence of Concanavalin-A (Canavalia ensiformis) (P02866 whole entry, looked up): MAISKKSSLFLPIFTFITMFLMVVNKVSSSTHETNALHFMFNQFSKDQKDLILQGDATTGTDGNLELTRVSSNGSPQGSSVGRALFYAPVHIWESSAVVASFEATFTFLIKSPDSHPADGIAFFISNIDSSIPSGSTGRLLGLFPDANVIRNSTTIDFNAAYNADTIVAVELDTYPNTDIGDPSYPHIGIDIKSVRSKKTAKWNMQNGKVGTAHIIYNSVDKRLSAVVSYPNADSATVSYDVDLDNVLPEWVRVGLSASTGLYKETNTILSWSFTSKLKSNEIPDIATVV

[9] = compounds binding Alexa647 anti-His antibody – biochemical, small-molecule microarray, 635 nm fluorescence, artefact control for SMM control protein annotation, primary screen (AID 1128); conditions: higher = more signal;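 also: score merges feature fluorescence with signal-to-noise for each printed compound spot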
[10] = tested on: Human papillomavirus type 1a E7 protein (residues 1-88); experiment: HPV1a E7 small-molecule binders, primary screen, biochemical, small-molecule microarray, residues 1-88, 635 nm (AID 1129); conditions: small-molecule microarray binding, fluorescence 635 nm; higher = more signal
[11] = molecular target: Focal adhesion kinase 1 (Homo sapiens) (UniProt Q05397); experiment: PTK2 protein binding on printed compound slides – biochemical, small-molecule microarray, 635/667 nm fluorescence, BSA, DTT, primary screen (AID 1130); conditions: 635 nm fluorescence, higher = more signal;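 also: composite of spot emission at 667 nm and signal to noise over triplicate slides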
Sequence of Focal adhesion kinase 1 (Homo sapiens) (Q05397 whole entry, looked up): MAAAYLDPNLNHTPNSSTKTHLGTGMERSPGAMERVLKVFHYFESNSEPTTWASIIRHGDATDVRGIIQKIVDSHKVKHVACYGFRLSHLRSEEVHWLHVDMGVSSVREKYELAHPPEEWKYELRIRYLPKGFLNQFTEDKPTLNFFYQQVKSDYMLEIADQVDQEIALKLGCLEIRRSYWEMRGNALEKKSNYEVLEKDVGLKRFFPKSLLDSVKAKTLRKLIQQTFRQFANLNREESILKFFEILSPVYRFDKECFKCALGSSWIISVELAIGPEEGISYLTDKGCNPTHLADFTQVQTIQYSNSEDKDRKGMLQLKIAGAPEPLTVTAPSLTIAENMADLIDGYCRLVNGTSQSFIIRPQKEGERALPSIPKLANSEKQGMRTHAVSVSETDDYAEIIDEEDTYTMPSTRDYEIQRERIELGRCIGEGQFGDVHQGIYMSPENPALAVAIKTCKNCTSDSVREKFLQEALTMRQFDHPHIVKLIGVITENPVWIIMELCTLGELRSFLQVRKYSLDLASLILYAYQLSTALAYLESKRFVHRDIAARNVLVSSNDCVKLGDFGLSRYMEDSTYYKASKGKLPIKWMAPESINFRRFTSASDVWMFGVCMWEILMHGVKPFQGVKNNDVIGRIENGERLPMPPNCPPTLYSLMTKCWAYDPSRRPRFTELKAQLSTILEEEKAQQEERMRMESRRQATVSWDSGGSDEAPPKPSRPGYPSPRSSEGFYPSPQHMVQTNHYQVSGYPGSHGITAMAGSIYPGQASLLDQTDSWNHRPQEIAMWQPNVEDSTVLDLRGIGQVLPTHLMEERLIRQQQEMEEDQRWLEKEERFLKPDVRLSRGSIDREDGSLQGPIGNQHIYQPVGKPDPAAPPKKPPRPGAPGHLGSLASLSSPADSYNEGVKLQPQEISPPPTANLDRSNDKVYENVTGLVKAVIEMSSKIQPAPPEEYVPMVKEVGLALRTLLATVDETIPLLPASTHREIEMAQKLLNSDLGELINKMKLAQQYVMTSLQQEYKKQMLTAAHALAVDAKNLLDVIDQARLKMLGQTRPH

[12] = tested on: Fibrinogen (Alexa647-labelled); experiment: Alexa647-fibrinogen binding to printed small molecules – biochemical, small-molecule microarray, 635/667 nm fluorescence, artefact control for SMM control-protein annotation, profiling panel (AID 1131); conditions: fibrinogen-A647 binding fluorescence, higher = more signal;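 also: z-score merges 667 nm fluorescence with per-spot signal-to-noise over triplicate slides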
[13] = molecular target: Follistatin (Homo sapiens) (UniProt P19883); experiment: FST protein binding to printed compounds – biochemical, small-molecule microarray, 635/667 nm fluorescence, primary screen (AID 1132); conditions: 635 nm fluorescence, higher = more signal
Sequence of Follistatin (Homo sapiens) (P19883 whole entry, looked up): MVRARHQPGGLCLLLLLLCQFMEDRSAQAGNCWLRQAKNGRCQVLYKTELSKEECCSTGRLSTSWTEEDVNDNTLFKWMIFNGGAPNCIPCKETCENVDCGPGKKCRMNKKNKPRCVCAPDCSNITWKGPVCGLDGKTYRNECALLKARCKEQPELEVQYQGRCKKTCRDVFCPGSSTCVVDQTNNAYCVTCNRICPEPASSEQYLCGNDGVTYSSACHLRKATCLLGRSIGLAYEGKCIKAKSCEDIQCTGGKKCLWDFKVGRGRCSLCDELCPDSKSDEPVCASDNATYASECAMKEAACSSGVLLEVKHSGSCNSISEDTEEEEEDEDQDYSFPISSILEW

[14] = molecular target: Fibroblast growth factor 2 (Homo sapiens) (UniProt P09038); experiment: basic fibroblast growth factor binding to printed compounds – biochemical, small-molecule microarray, 635/667 nm fluorescence, primary screen (AID 1133); conditions: FGF2, fluorescence 635/667, higher = more signal
Sequence of Fibroblast growth factor 2 (Homo sapiens) (P09038 whole entry, looked up): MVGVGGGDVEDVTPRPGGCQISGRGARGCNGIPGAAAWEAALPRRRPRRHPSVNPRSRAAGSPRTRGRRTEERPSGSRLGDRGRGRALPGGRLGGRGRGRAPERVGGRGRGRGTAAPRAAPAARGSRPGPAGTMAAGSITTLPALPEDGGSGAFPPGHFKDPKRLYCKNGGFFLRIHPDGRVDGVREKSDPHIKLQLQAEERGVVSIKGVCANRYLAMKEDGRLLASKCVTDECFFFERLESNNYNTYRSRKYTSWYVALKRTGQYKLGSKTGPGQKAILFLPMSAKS

[15] = JC-1 mitochondrial potential readout, lung cancer cells – cell-based, A549, JC-1 fluorescence, basal, 24 h, 100 nL, profiling panel (AID 1138); conditions: higher = more signal;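 also: A549 lung adenocarcinoma cells under basal conditions with no added stimulus; test concentration not given here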
Lefty1 = Lefty1 protein binding to printed compounds – biochemical, small-molecule microarray, 635/667 nm fluorescence, primary screen (AID 1139); conditions: fluorescence 635/667, higher = more signal
[16] = tested on: wheat germ agglutinin (Triticum aestivum), Alexa647-labelled; experiment: Alexa647-WGA lectin binding to printed small molecules – biochemical, small-molecule microarray, 635/667 nm fluorescence, artefact control for SMM control-protein annotation, profiling panel (AID 1140); conditions: WGA-A647 binding, 635 nm fluorescence, higher = more signal;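 also: score merges 667 nm feature emission with signal to noise over triplicate slides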
[17] = molecular target: Luciferin 4-monooxygenase (Photinus pyralis) (UniProt P08659); experiment: inhibition of purified Photinus pyralis luciferase – biochemical, luminescence, purified enzyme, 2006 set, primary screen (AID 1141); conditions: purified firefly luciferase, SteadyGlo luminescence, 30 min; higher = more signal, called active from +8 up or from −8 down;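 also: cell-free assay with purified firefly luciferase at 100 ng per well in PBS; test concentration not given here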
Sequence of Luciferin 4-monooxygenase (Photinus pyralis) (P08659 whole entry, looked up): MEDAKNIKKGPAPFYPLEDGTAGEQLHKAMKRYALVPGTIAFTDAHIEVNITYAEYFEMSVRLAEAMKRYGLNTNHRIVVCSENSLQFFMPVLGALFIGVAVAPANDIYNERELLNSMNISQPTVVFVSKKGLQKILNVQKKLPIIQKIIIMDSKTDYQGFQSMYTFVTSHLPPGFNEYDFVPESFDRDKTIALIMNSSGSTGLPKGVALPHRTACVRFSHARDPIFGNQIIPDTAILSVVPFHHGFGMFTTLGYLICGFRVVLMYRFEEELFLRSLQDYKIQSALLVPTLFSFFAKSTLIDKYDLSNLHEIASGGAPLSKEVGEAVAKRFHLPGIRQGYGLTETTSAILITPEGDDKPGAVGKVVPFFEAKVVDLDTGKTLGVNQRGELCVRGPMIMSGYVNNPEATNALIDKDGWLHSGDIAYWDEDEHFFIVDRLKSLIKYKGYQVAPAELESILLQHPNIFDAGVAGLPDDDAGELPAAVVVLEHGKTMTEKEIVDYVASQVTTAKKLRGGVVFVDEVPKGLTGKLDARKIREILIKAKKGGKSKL

Row | SMILES | composite z-score (Albumin (Bos taurus)) | composite Z-score [1] | composite z-score [2] | composite z-score [3] | composite z-score [4] | composite z-score [5] | composite z-score [6] | composite z-score (Sam68 (KHDRBS1)) | composite z-score [7] | composite z-score [8] | composite z-score [9] | composite z-score [10] | composite z-score [11] | composite z-score [12] | composite z-score [13] | composite z-score [14] | z-score [15] | composite z-score (Lefty1) | composite z-score [16] | z-score [17]
1 | CN(C)CCCC[C@@H]1NC(=O)[C@@H]2C[C@H](C(=O)NCc3ccc(F)cc3)[C@H](c3ccc(O)cc3)N2C1=O | -0.16 | 0.0275 (inactive) | 0.0562 | -0.0974 | 0.609 | 0.901 | 0.339 | 0.17 | 0.0978 | 0.911 | 0.0971 | 0.0709 | -0.103 | 0.348 | 1.45 | 1.91 | 0.0539 | 0.748 | -0.0665 | 0.144 (inactive)
2 | CCOC(=O)C[C@H]1[C@H](OC(=O)Cc2ccc3c(c2)OCO3)[C@@H](NC(=O)c2ccccc2)c2cc(OCCCO)ccc2N1C(=O)Cc1ccc(OC)cc1 | 0.521 | -0.751 (inactive) | -0.116 | -0.0974 | 0.544 | 1.04 | -0.0337 | 0.683 | -0.302 | 0.808 | 0.752 | 0.263 | 0.161 | 0.792 | 0.19 | -0.027 | 0.291 | 0.305 | 0.674 | 0.296 (inactive)
3 | CCC(CC)C(O)C1C=CC2C(=O)N(C)C(=O)C2N1N1CCCCC1 (stereo not given) | 0.999 | -0.175 (inactive) | 0.499 | 0.0477 | 0.755 | 2.5 | 0.502 | 1.31 | 0.0277 | 1.13 | 2.05 | 1.23 | -0.0333 | 0.967 | 1.33 | 0.406 | 0.309 | 0.831 | 1.12 | -0.203 (inactive)
4 | C=CC[C@@]1(C(=O)O)N=C(c2ccc(OCCCO)cc2)O[C@@H]1c1ccccc1CN=[N+]=[N-] | 0.557 | -0.632 (inactive) | 0.0991 | -0.147 | 0.596 | 1.9 | 0.0424 | 0.826 | 0.439 | 1.05 | 0.706 | 0.86 | 0.518 | 0.68 | 0.939 | 0.381 | -0.472 | 0.588 | 1.24 | -0.926 (inactive)
5 | COC(=O)[C@@]1(Cc2ccc(F)cc2)[C@H]2c3cc(C(=O)N(C)C)n(CCn4cc([N+](=O)[O-])nc4C)c3C[C@H]2CN1C(=O)c1ccccc1 | 0.781 | -0.133 (inactive) | 0.0203 | 0.107 | 0.477 | 2.02 | 0.317 | 0.155 | -0.187 | 0.294 | 1.07 | 1.11 | 1.45 | 0.835 | -0.394 | -0.776 | 0.608 | -1.07 | 0.288 | 0.984 (inactive)
